A short description of experiment [1]: qHTS profiling for inhibitors of Plasmodium falciparum proliferation (AID 504749).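 Note: 0% = DMSO vehicle and full inhibition = artemisinin control; nearly all actives have a fitted effect of over 60% in size.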 To be noted: P. falciparum in erythrocytes, SYBR Green DNA, 72 h, at 28.7 µM (top of the series). In short, it runs like this:
(§1)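 SYBR Green fluorescence of parasite DNA, read after lysis and overnight dark incubation, measured growth over 72 h in erythrocyte culture at 0.3% parasitemia and 2.5% hematocrit. Data normalised to DMSO and 0.29 uM artemisinin, with plate-drift correction.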
Background: qHTS replaces the single test concentration by a dilution series.

The next experiment deals with 3D7. The description is as above. As to conditions: P. falciparum in erythrocytes, SYBR Green DNA, 72 h; series mostly up to 28.7 µM. In short, it runs like this: as §1
A further experiment has as its system 7G8. The description is as above. As to conditions: P. falciparum in erythrocytes, SYBR Green DNA, 72 h; series mostly up to 28.7 µM. In a few lines: as §1
Another experiment has as its system AA1029. The experiment is described as above. As to conditions: P. falciparum in erythrocytes, SYBR Green DNA, 72 h; series mostly up to 28.7 µM. In short, it runs like this:
as §1

The test system of the next experiment is AS120. The experiment is described as above. As to conditions: P. falciparum in erythrocytes, SYBR Green DNA, 72 h; series mostly up to 28.7 µM. In a few lines: as §1
Another experiment concerns ATS189. The experiment is described as above. As to conditions: P. falciparum in erythrocytes, SYBR Green DNA, 72 h; series mostly up to 28.7 µM. In short, it runs like this: as §1
For a further experiment, the system named is ATS95. The experiment is described as above. As to conditions: P. falciparum in erythrocytes, SYBR Green DNA, 72 h; series mostly up to 28.7 µM. In a few lines:
as §1

Another experiment relates to C2A. Described as above. To be noted: P. falciparum in erythrocytes, SYBR Green DNA, 72 h; series mostly up to 28.7 µM. In a few lines: as §1
Experiment [2] in a line: Quantitative High-Throughput drug screen in 47 multiple myeloma cell lines against the NCATS MIPE library collection: PCM6_Riken cell viability assay (AID 1919870). Note: nearly all actives have a fitted effect of over 30% in size. Note: potency is the fitted concentration of half-maximal effect. To be noted: CellTiter-Glo ATP, 48 h; series mostly up to 45.8 µM. In short, it runs like this: (§2)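 ATP-based CellTiter-Glo luminescence after 48 h drug exposure (37 °C, 5% CO2) of 500 myeloma cells per well. DMSO-only wells set 100% viability, media-only wells 0%; MIPE 4.0 library added by pin tool.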
(In general: ATP-based viability assays read luminescence as a measure of living cells.)

Experiment [3] in a line: Quantitative High-Throughput drug screen in 47 multiple myeloma cell lines against the NCATS MIPE library collection: OPM2_DSMZ cell viability assay (AID 1919872). Note: nearly all actives have a fitted effect of over 30% in size. As to conditions: OPM2 myeloma viability, CellTiter-Glo ATP luminescence, 48 h; series mostly up to 45.8 µM. In short, it runs like this: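 CellTiter-Glo ATP luminescence gave viability after 48 h compound treatment at 37C of 500 multiple myeloma cells per well. Normalisation used DMSO-only wells as 100% and media-only wells as 0% viability; primary qHTS of approved and investigational drugs.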

Experiment [4] can be described thus: Quantitative High-Throughput drug screen in 47 multiple myeloma cell lines against the NCATS MIPE library collection: KMS11_JCRBsus cell viability assay (AID 1919873). Note: nearly all actives have a fitted effect of over 50% in size. As to conditions: KMS11 myeloma viability, CellTiter-Glo ATP luminescence, 48 h; series mostly up to 45.8 µM. In short, it runs like this:
as §2

A short description of experiment [5]: qHTS drug screen for cell cycle checkpoint inhibitors in PARPi-resistant BRCA-mutant ovarian cancer cell lines. (AID 1963452; calls by dose curve). As to conditions: PEO1/OlaR viability, CellTiter-Glo luminescence, 96 h, stronger effect = lower value. In short, it runs like this: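 PEO1, PEO4 and PEO1/OlaR ovarian cancer cells, 600 per well, exposed 96 h at 37C to a dilution series. Viability read by CellTiter-Glo luminescence, normalized to DMSO and empty wells; activity summarized as Z-AUC.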

A short description of experiment [6]: Quantitative High-Throughput drug screen in 47 multiple myeloma cell lines against the NCATS MIPE library collection: RPMI8226_ATCC cell viability assay (AID 1919871). Note: nearly all actives have a fitted effect of over 30% in size. As to conditions: RPMI8226 myeloma viability, CellTiter-Glo ATP luminescence, 48 h; series mostly up to 45.8 µM. In a few lines:
as §2

A short description of experiment [7]: Quantitative High-Throughput drug screen in 47 multiple myeloma cell lines against the NCATS MIPE library collection: KMS28BM_JCRB cell viability assay (AID 1919874). Note: nearly all actives have a fitted effect of over 35% in size. As to conditions: CellTiter-Glo ATP, 48 h; series mostly up to 45.8 µM. In a few lines: as §2
The nature of experiment [8]: qHTS for identification of novel therapeutic agents for treatment of microphthalmiaassociated transcription factor (MiT) renal cell carcinoma (RCC) (AID 1963991). To be noted: CellTiter-Glo, 48 h, stronger effect = lower value. In a few lines:
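Three TFE3-fusion RCC cell lines (UOK109, UOK124, UOK145), 500 cells/well, were exposed to the 1912-compound MIPE 4.0 library for 48 hours at 37 C. Viability was read by CellTiter-Glo luminescence, normalised to DMSO (100%) and empty wells (0%), with 11-concentration curve fits.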

The target of experiment [9] is Cytochrome P450 3A4 (Homo sapiens) (UniProt P08684). Nature of the experiment: qHTS for inhibitors of CYP3A4 against the NCATS DSHEA and TCM libraries (AID 1919971).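 Note: % is set by controls: 0 for no effect and ±100 for the full control effect; inhibition lowers luminescence from luciferin made by CYP3A4.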 To be noted: recombinant CYP3A4 enzyme activity, luminescence qHTS; series mostly up to 34.1 µM. In short, it runs like this: (§3)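 Concentration-response screening with isoform-matched pro-luciferin substrates. The CYP reaction was initiated by NADPH regenerating solution and ran 30-45 min in darkness at room temperature.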
Cytochrome P450 3A4 (Homo sapiens), sequence (P08684 whole entry, looked up, canonical isoform): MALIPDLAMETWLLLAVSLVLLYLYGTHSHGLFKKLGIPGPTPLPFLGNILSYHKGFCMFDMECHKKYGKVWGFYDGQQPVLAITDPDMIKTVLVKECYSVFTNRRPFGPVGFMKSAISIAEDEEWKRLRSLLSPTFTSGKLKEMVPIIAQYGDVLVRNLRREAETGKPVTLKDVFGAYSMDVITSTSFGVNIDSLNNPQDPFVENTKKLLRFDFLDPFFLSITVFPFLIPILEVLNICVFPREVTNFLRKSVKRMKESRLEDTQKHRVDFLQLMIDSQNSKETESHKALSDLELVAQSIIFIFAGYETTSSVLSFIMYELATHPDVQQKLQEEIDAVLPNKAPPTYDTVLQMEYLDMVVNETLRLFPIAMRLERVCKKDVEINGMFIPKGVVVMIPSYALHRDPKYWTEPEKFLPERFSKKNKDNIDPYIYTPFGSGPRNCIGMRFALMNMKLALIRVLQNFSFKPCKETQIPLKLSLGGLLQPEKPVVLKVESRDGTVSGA

For experiment [10], the target named is Cytochrome P450 2D6 (Homo sapiens) (UniProt P10635). Kind of experiment: qHTS for inhibitors of CYP2D6 against the NCATS DSHEA and TCM libraries (AID 1919972). Note: % is set by controls: 0 for no effect and ±100 for the full control effect. To be noted: CYP2D6 enzymatic inhibition, luminescence qHTS; series mostly up to 34.1 µM. In short, it runs like this: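 CYP2D6 enzyme with pro-luciferin substrate in manufacturer buffer (typically 100 mM KPO4), preincubated 15 min RT with substances (most at 19.5 nM upward); NADPH regeneration system (1x) started 30–45 min RT reaction; P450-Glo luminescence read after 30 min; quinidine as intraplate control.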
Cytochrome P450 2D6 (Homo sapiens), sequence (P10635 whole entry, looked up): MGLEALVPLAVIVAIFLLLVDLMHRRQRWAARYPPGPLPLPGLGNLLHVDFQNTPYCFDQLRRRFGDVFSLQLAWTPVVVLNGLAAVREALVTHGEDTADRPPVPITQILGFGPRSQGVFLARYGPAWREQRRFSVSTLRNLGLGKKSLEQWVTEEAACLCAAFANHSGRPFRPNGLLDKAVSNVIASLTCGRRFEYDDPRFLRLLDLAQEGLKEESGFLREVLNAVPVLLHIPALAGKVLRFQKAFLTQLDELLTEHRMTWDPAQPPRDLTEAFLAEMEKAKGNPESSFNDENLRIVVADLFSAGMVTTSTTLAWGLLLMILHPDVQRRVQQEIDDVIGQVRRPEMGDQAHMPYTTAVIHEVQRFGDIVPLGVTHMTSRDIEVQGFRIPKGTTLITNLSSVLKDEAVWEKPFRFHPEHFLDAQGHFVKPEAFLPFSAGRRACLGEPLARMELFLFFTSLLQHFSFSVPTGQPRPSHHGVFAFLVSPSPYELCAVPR

Experiment [11] deals with Cytochrome P450 2C9 (Homo sapiens) (UniProt P11712). Nature of the experiment: qHTS for inhibitors of CYP2C9 against the NCATS DSHEA and TCM libraries (AID 1919973).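 Note: luminogenic pro-luciferin CYP2C9 substrate turned into luciferin with NADPH regeneration; % is set by controls: 0 for no effect and ±100 for the full control effect.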 As to conditions: recombinant CYP2C9 enzyme activity, luminescence; series mostly up to 34.1 µM. In short, it runs like this: as §3
Cytochrome P450 2C9 (Homo sapiens), sequence (P11712 whole entry, looked up): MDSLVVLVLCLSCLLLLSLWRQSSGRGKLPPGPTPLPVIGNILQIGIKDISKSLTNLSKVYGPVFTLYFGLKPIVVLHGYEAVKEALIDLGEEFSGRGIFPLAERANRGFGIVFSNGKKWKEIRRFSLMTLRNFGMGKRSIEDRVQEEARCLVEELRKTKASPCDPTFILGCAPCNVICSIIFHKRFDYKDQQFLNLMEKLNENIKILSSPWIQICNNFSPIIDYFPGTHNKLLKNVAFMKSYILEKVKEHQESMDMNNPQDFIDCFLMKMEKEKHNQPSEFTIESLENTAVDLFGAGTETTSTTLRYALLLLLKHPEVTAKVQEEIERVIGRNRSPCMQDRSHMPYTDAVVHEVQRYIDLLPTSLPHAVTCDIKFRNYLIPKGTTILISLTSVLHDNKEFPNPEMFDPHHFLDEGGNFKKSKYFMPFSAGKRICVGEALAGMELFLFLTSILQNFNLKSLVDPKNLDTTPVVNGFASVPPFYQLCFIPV
Experiment [12] concerns the target Cytochrome P450 2C19 (Homo sapiens) (UniProt P33261). Kind of experiment: qHTS for inhibitors of CYP2C19 against the NCATS DSHEA and TCM libraries (AID 1919974).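 Note: luminescence from luciferin released by CYP2C19 oxidation of a pro-luciferin substrate; % is set by controls: 0 for no effect and ±100 for the full control effect.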 To be noted: CYP2C19 enzyme inhibition, luminescence qHTS; series mostly up to 34.1 µM. In short, it runs like this: as §3
The target in experiment [13] is Cytochrome P450 1A2 (Homo sapiens) (UniProt P05177). Kind of experiment: qHTS for inhibitors of CYPIA2 against the NCATS DSHEA and TCM libraries (AID 1919976).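 Note: light from luciferin formed by CYP1A2 from a pro-luciferin substrate; % is set by controls: 0 for no effect and ±100 for the full control effect.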 To be noted: recombinant CYP1A2 enzyme activity, luminescence; series mostly up to 37 µM. In a few lines: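 Enzyme and pro-luciferin substrate, or substrate alone as no-enzyme background, are pre-incubated with test samples for 15 min at room temperature. NADPH regeneration system (1x final) initiates a 30-45 min dark reaction; luciferase detection reagent follows before luminescence reading.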
Cytochrome P450 1A2 (Homo sapiens), sequence (P05177 whole entry, looked up): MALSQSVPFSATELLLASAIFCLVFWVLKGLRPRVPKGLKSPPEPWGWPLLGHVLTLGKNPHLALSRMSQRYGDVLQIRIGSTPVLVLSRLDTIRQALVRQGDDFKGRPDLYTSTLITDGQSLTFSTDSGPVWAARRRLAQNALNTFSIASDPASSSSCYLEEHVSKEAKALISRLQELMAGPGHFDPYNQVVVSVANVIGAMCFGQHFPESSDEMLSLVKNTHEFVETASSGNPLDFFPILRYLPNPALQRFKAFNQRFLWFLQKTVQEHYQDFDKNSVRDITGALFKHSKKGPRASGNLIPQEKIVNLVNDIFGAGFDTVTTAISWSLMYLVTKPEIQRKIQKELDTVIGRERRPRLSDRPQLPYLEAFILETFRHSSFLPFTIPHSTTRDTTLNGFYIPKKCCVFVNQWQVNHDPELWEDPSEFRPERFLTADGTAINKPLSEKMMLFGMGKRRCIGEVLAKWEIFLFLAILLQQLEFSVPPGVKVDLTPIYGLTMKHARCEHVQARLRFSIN

The mark [14] stands for this setting: measured here: PEO1 parental Z-AUC.
The mark [15] stands for this setting: TFE3-RCC UOK109 viability, measured here: UOK109 Z-AUC.
The mark [16] stands for this setting: TFE3-RCC viability, measured here: UOK124 Z-AUC.
[17] abbreviates: TFE3-RCC viability, measured here: UOK145 Z-AUC.

Results filed as inconclusive are left out. Active and inactive are the calls of the source. Unless noted, calls come from the whole dose curve; as a rule, active = well fitted curve in the direction sought with a large enough effect; inconclusive = small, poorly fitted or top-dose-only effect, or another doubt; inactive = no such curve, though single readings can be large; an effect the other way counts as inactive or inconclusive.

Cytochrome P450 2C19 (Homo sapiens), sequence (P33261 whole entry, looked up): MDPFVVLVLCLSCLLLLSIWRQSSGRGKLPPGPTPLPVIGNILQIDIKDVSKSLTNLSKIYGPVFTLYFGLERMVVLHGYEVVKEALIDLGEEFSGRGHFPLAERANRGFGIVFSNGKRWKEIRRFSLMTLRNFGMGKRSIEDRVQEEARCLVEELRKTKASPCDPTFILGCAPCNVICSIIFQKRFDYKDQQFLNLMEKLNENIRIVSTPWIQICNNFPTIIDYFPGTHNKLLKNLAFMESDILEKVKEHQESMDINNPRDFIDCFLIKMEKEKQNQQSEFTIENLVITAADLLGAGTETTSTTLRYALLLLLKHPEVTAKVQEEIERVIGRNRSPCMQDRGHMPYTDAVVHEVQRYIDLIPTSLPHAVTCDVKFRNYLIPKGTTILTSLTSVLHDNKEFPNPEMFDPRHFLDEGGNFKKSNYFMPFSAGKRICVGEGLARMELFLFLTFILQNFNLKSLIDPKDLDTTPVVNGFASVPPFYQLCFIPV

In the case of `CCCC(C)(COC(N)=O)COC(N)=O`, the activity, negative = inhibition in [1] (parasite line A) is 5.3% (inactive); in experiment [1] (parasite line B), 9.68% (inactive). Further, the Potency entry in the experiment with 3D7, in the experiment on 7G8, in the experiment with AA1029, with AS120, with ATS189 and in the experiment with ATS95 was “inactive” throughout. The Potency entry in the experiment with C2A was “inactive”.

On to `O=C(O)CCCc1ccc(N(CCCl)CCCl)cc1`, for which the Potency in [2] was 16.6 µM (active). Further, the molecule was classed as inactive in experiment [3]. Further, the Potency entry (in experiment [4]; with 3D7; with AA1029; in the experiment on AS120; in the experiment with ATS189; in the experiment with ATS95) was “inactive” throughout. Further, the Potency entry in the experiment on C2A was “inactive”. For the same molecule, the Z-AUC is 0.915 (inactive) in experiment [5], 0.822 in [5] (setting [14]) and 1.2 in [5] (measured here: PEO4 Z-AUC). Moreover, the activity, negative = inhibition is -9.59% (inactive) in experiment [1] (parasite line A) and 1.97% (inactive) in experiment [1] (parasite line B).

Take `CC(C)C[C@H](CN)CC(=O)O`: the Potency result in [6] and in experiment [4] was “inactive” each time. Also, the molecule was called inactive in experiment [3] and in [7]. Further, the results for the Z-AUC in experiment [5], in [5] (setting [14]) and in experiment [5] (measured here: PEO4 Z-AUC) were 1.17 (inactive), 0.458 and 0.548, respectively. Moreover, the values for the z-score in experiment [8] (setting [15]), in experiment [8] (setting [16]) and in [8] (setting [17]) were -0.701, 0.851 and 0.709, respectively.

Regarding `CCCCCCCCCCCCCCCCCC(=O)O`, the result in [9], in [10], in experiment [11], in experiment [12] and in [13] was inactive.

For `CCC1(c2ccc(N)cc2)CCC(=O)NC1=O` (stereo unspecified), the Potency entry in experiment [6] is “inactive”. Besides, the call in experiment [3] and in [7] was inactive. The values for the Z-AUC in experiment [5], in [5] (setting [14]) and in experiment [5] (measured here: PEO4 Z-AUC) were 1.39 (inactive), 0.942 and 1.02, respectively.

`CN1C(=O)COc2c(C(=O)NC3CN4CCC3CC4)cc(Cl)cc21` (stereo unspecified): the Potency entry (in experiment [2]; in experiment [6]; with 3D7; in the experiment on AA1029; with AS120; in the experiment with ATS189) was “inactive” each time. For the same molecule, the Potency entry with ATS95 and with C2A was “inactive” each time. Moreover, the result in [3] was inactive. Besides, the Z-AUC was -0.165 (inactive) in experiment [5], -0.0882 in [5] (setting [14]) and 0.485 in experiment [5] (measured here: PEO4 Z-AUC). Further, the activity, negative = inhibition in [1] (parasite line A) was 7.89% (inactive); in experiment [1] (parasite line B), 7.46% (inactive).

As for `CN1C(=O)CCS(=O)(=O)C1c1ccc(Cl)cc1` (stereo unspecified), the Potency result (in experiment [2]; with 3D7; in the experiment on 7G8; in the experiment on AA1029; with AS120; in the experiment with ATS189) was “inactive” each time. Moreover, the Potency entry with ATS95 and with C2A was “inactive” each time. Further, the molecule was called inactive in experiment [3] and in experiment [7]. For the same molecule, the Z-AUC in experiment [5] was 1.64 (inactive); in experiment [5] (setting [14]), 1.76; in [5] (measured here: PEO4 Z-AUC), 1.36. Further, the z-score in [8] (setting [15]) came to 0.949; in experiment [8] (setting [16]), 0.189; in experiment [8] (setting [17]), 0.774. Further, the activity, negative = inhibition was -12.8% (inactive) in experiment [1] (parasite line A) and -22.5% (inactive) in [1] (parasite line B).

The values are drawn from PubChem BioAssay (NCATS).
